As usually defined, the inhibition is the change of the read-out against control, counted positive when it falls.

For this assay, the target named is Bifunctional epoxide hydrolase 2 (Homo sapiens) (UniProt P34913). In words: sEH inhibitor concentration-response potency, dose response, biochemical, human sEH, fluorescence, Infinite200 (AID 1026). Conditions: recombinant human sEH, fluorogenic substrate, at 0.2 µM, stronger effect = higher value.

The structures appear in SMILES notation. Values without a mark were called inactive. How the calls were made is not given here.

Chain of Bifunctional epoxide hydrolase 2 (Homo sapiens) (P34913 whole entry, looked up): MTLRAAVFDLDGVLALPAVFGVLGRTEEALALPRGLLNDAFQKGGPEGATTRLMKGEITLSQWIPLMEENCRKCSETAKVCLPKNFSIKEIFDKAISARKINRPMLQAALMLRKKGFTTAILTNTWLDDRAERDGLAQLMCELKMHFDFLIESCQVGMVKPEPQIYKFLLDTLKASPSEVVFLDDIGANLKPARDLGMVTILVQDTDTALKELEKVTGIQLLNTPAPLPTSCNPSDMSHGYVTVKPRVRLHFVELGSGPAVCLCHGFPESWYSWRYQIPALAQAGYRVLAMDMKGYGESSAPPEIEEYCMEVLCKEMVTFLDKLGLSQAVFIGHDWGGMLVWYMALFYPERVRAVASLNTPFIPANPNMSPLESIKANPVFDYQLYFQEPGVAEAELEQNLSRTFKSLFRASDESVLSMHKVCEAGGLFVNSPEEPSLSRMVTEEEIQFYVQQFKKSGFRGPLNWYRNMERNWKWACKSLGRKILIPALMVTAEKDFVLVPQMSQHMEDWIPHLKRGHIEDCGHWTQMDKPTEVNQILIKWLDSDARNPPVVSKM

Turning to `O=C(CSCc1ccc(Cl)cc1)N/N=C/c1ccc(Cl)cc1Cl`, the inhibition was 55.6%. In the case of `O=C(NCCSCc1ccco1)Nc1cccc(Cl)c1`, the inhibition was 46.2%. Turning to `Cc1cc(N2CCCC(C(=O)Nc3ccc4c(c3)CCC4)C2)n2ncnc2n1` (centres undefined), the inhibition is 50.2%. For `CC(NC(=O)NC12CC3CC(CC(C3)C1)C2)C1CCCO1` (centres undefined), the inhibition is 71.5%. For `O=C(Nc1ccc2c(c1)nc1n2CCN(Cc2ccccc2)C1)NC1CCCCC1` the value was 58.4%; for `CCOc1ccc(NC(=O)NCC2CCN(c3ccc(OC)cc3)C2)cc1` (centres undefined), 26.9%; for `CC(=O)N1CCN(c2ccc(NC(=O)COc3ccc(Cl)cc3Cl)cc2)CC1`, 38.5%. Regarding `O=C(Nc1ccc(N2CCOCC2)cc1)Nc1ccc(Cl)c(Cl)c1`, the inhibition is 40%.

For the molecule `Cc1ccccc1OCCCC(=O)Nc1ccc(Br)cc1`, the inhibition is 69.8%. As for `CCCCOc1cccc(/C=N/NC(=O)c2csc(C)c2C)c1`, the inhibition was 60.7%. Consider `O=C(CCC1CCCCC1)NNC(=O)NC12CC3CC(CC(C3)C1)C2`, for which the inhibition is 59.2%. With `CC1CCCC(NC(=O)Nc2cccs2)C1C` (centres undefined), the inhibition was 49.2%. For `CCn1c(C(=O)N2CCCC(C(=O)NCCCc3ccccc3)C2)cc2sccc21` (centres undefined) the value was 65.6%. In the case of `O=C(Nc1cnn(Cc2ccccc2)c1)NC12CC3CC(CC(C3)C1)C2`, the inhibition was 59.3%. Regarding `Cc1c(Cl)c([N+](=O)[O-])nn1Cc1ccc(C(=O)N/N=C\c2cccc(Br)c2)o1`, the inhibition was 66.8%. In the case of `COc1ccc(NC(=O)N2CCC(c3nc(-c4cccs4)no3)CC2)cc1`, the inhibition is 62.9%.

Take `CC(C)c1ccc(NC(=O)N2CCC(c3nc4ccccc4o3)CC2)cc1`: the inhibition was 66.3%. As to `Cc1noc(C)c1COc1cccc(C(=O)NCc2ccccc2Cl)c1`, the inhibition is 52.4%.

Take `CCn1nc(CC(=O)Nc2ccc(-n3cnnn3)c(C)c2)c2ccccc2c1=O`: the inhibition was 48.9%. For `O=C(Nc1cccc(C(F)(F)F)c1)NC1CCCCC1` the value was 66.5%. Turning to `NS(=O)(=O)c1ccc(CNC(=O)/C=C/c2c(Cl)cccc2Cl)cc1`, the inhibition is 51.6%. For the molecule `Cc1ccc(CCNC(=O)C2CCCN(S(=O)(=O)c3cccc4nsnc34)C2)cc1` (centres undefined), the inhibition is -5.2%. In the case of `O=C(NCCC1=CCCCC1)C1CCCN(c2nc3ccccc3o2)C1` (centres undefined), the inhibition is 53.6%.

Consider `CCC(CC)NC(=O)COC(=O)c1ccc(OCC(=O)Nc2ccccc2OC)c(OC)c1`, for which the inhibition was 48.6%. `Cc1nn(Cc2ccccc2Cl)c(C)c1NC(=O)NC12CC3CC(CC(C3)C1)C2`: the inhibition was 66%.

Regarding `O=C(Nc1cccc2ccccc12)c1ccc(OC(=S)N2CCOCC2)cc1`, the inhibition is 68.8%. Consider `Cc1ccccc1C(=O)N1CCN(c2ccc(NC(=O)CSc3ccc(Cl)cc3)cc2)CC1`, for which the inhibition is 60.1%. For `CCOC(=O)c1sc(NC(=O)c2ccc(C)s2)cc1C` the value was 59.1%. Next, `C=CCN1C(=O)CSc2ccc(C(=O)NCCC3=CCCCC3)cc21`: 55.8%; `O=C(Nc1ccc(F)c(F)c1)NC1CCCCC1`: 55.5%; `Cc1ccccc1C(=O)N1CCC(C(=O)Nc2ccc(S(=O)(=O)N(C)C(C)C)cc2)CC1`: 50.3%.

As for `O=C(Nc1ccc(Cl)cc1)N1CCC(c2nc(-c3ccccc3Cl)no2)CC1`, the inhibition is 62.8%.

For the molecule `CCOc1ccc(NC(=O)NCCCSC2CCCCC2)cc1`, the inhibition was 54.6%.

Consider `COc1ccc(CNC(=O)C2CCC(CNS(=O)(=O)c3cccc4nsnc34)CC2)cc1` (centres undefined), for which the inhibition was 74.4%. Next, `COCCNC(=O)CN1CCC(NC(=O)Nc2ccc(C(F)(F)F)cc2)CC1`: 54.7%; `COc1ccccc1NS(=O)(=O)c1cccc(C(=O)NN)c1`: 42.3%. For `CCCOc1cccc(/C=N/NC(=O)c2csc(C)c2C)c1` the value was 49.7%; for `CC(Cc1cccs1)NC(=O)Nc1ccc(Cl)c(Cl)c1` (centres undefined), 65.5%; for `Cc1ccccc1CSCCNC(=O)CCSc1ccccc1`, 44.2%.

These data come from PubChem BioAssay AID1026 (Columbia University Molecular Screening Center, 2008).
